Laboratory results: PubChem BioAssay (Tox21)
Inconclusive results are not listed. Entries that show only a call come without a potency. The source made the active and inactive calls. Unless noted, calls follow the shape of the dose curve; as a rule, active = well fitted curve in the direction sought with a large enough effect in the repeat runs; inconclusive = weak or mixed curves; inactive = no such curve, though single readings can be large; an effect the other way counts as inactive or inconclusive.

Tests used:
[1] = qHTS assay to identify small molecule agonists of the hypoxia (HIF-1) signaling pathway - cell viability counter screen (AID 1224844; calls by dose curve; also: nearly all actives have a fitted effect of over 50% in size); conditions: HRE-bla ME-180 viability, CellTiter-Glo luminescence, 17 h; series mostly up to 76.8 µM
Summary of the method: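 HRE-bla ME-180 cells in medium with 0.5% dialyzed FBS were preincubated 5 hrs at 37C, exposed to compounds for 17 hrs, then viability was read as CellTiter-Glo luminescence after 30 min at room temperature, in the reporter wells.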

[2] = qHTS assay to identify small molecule agonists of H2AX (AID 1224845; active = well fitted activation curve with a large enough effect in the signal ratio in the repeat runs, not every such curve was filed as active; the % refers to the signal ratio; also: potency is read from the fitted curve at half-maximal effect); conditions: CHO-K1 phospho-H2AX Ser139 HTRF, 3 h; series mostly up to 154 µM
Summary of the method: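 Wild-type CHO-K1 cells, plated overnight, exposed 3hr at 37C to 15 concentrations (0.76% DMSO final). Lysed, then HTRF anti-pH2AX (S139) cryptate and anti-H2AX-d2 antibodies, 24 hr room temperature; 665/620 nm emission read.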

[3] = qHTS assay to identify small molecule agonists of the hypoxia (HIF-1) signaling pathway (AID 1224846; active = well fitted activation curve with a large enough effect in the signal ratio in the repeat runs, not every such curve was filed as active; the % refers to the signal ratio); conditions: HRE-bla ME-180 cells, beta-lactamase ratio, 17 h; series mostly up to 76.8 µM
Summary of the method: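 HRE-bla ME-180 cells (beta-lactamase reporter under hypoxia response element) were plated at 2,000 cells/well in medium with 0.5% dialyzed FBS, rested 5 hrs, then given compounds in DMSO for 17 hrs at 37C, 5% CO2. Reporter induction was read with CCF4-AM FRET substrate.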

[4] = qHTS assay to identify small molecule agonists of H2AX - cell viability counter screen (AID 1224847; calls by dose curve; also: top concentration of the series differs between compounds; nearly all actives have a fitted effect of over 30% in size); conditions: CHO-K1 viability, CellTiter-Glo luminescence, 3 h; series mostly up to 154 µM
Summary of the method: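 We seed wild-type CHO-K1 cells overnight, treat them for 3 hr at 37C with compounds in 15-concentration series, and quantify remaining viability by CellTiter-Glo luminescence.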

[5] = qHTS RealTime-Glo MT Cell Viability Assay in HepG2 cells - 24 hour (AID 1224867); conditions: RealTime-Glo luminescence; series mostly up to 76.8 µM; also: nearly all actives have a fitted effect of over 50% in size
Summary of the method: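 qHTS, HepG2, 600 cells/well, RealTime-Glo (NanoLuc + prosubstrate) added with cells; 5 h preincubation; DMSO compound addition; 37 C; luminescence at 0/8/16/24/32/40 h.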

[6] = qHTS RealTime-Glo MT Cell Viability Assay in HEK293 cells - 32 hour (AID 1224868); conditions: RealTime-Glo luminescence; series mostly up to 76.8 µM; also: top concentration of the series differs between compounds; nearly all actives have a fitted effect of over 50% in size
Summary of the method: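 Assay medium contained NanoLuc luciferase plus cell-permeant prosubstrate, added with HEK293 cells at 600 cells/well. After 5 h at 37 C/5% CO2 compounds were added; plates stayed at 37 C for 40 h with serial luminescence reads.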

[7] = A CellTox Green Cytotoxicity Assay to monitor cytotoxicity in HEK293 cells - 0 hour (AID 1224869); conditions: CellTox Green fluorescence; series mostly up to 76.8 µM; also: nearly all actives have a fitted effect of over 50% in size
Summary of the method: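 HEK293 cells premixed with CellTox Green dye were seeded at 600 cells/well and left 5 h at 37 C/5% CO2 before pin transfer of 23 nL compound in DMSO. Fluorescence from dye bound to dead-cell DNA was read during 40 h treatment.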

Row | SMILES | Potency [1] | Potency [2] | outcome [3] | Potency [4] | outcome [5] | Potency [6] | Potency [7]
1 | O=C(O)CCc1nc2ccccc2[nH]1 | inactive | inactive | inactive | inactive | inactive | inactive | inactive
2 | Nc1nc(Cl)nc2c1ncn2[C@H]1C[C@H](O)[C@@H](CO)O1 | inactive | 14.1 µM (active) |  |  | inactive | inactive | inactive
3 | C(/C=C/C=C/Nc1ccccc1)=Nc1ccccc1 | inactive | inactive |  | inactive | inactive | inactive | inactive
4 | O=C(OCCOCCOCCOC(=O)c1ccccc1)c1ccccc1 | inactive | inactive | inactive |  | inactive | inactive | inactive
